According to PubChem BioAssay (EPA / NIEHS):
Active and inactive are the calls of the source. Rule for the calls: active = hit-call score of the fitted dose curve at least 0.9, where 1 is the maximum; inactive = score below 0.9.

What follows are molecules tested on Nuclear factor erythroid 2-related factor 2 (Homo sapiens) (UniProt Q16236) (assay: LTEA_HepaRG_NFE2L2: Life Technologies and Expression Analysis (LTEA) Assay for Nuclear factor erythroid 2-related factor 2 (NFE2L2) Transcription Factor using HepaRG (AID 2283527;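 for outcome: TaqMan qRT-PCR transcript level normalised to ACTB GAPDH and POLR2A housekeeping genes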)). Details: mRNA level, 48 h; actives raise or lower the signal.
Sequence of Nuclear factor erythroid 2-related factor 2 (Homo sapiens) (Q16236 whole entry, looked up): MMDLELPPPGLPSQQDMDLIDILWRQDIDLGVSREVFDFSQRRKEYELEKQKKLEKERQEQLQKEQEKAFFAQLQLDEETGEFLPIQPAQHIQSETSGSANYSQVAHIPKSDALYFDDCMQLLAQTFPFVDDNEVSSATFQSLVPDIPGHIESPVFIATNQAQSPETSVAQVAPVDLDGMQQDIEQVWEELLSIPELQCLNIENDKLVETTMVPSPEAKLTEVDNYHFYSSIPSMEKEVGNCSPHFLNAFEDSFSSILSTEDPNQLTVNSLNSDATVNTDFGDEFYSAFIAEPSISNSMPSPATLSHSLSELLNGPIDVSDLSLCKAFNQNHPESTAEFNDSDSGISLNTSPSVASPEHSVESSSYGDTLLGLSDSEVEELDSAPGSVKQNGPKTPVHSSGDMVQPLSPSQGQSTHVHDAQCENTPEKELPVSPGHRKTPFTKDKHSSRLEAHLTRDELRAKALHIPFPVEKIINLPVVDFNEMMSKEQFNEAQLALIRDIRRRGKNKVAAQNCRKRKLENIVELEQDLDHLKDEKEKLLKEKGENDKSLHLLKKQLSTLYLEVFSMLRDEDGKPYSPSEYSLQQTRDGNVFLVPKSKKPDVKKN
Description: LTEA_HepaRG is a cell based, multiplexed-readout assay that uses HepaRG, a human liver cell line, with measurements taken at 48 hours after chemical dosing on a 96-well plate.LTEA_HepaRG_NFE2L2 is one of 102 assay component(s) measured in the LTEA HepaRG cell culture assay. It is a marker of Inflammation/injury.Data from the assay component LTEA_HepaRG_NFE2L2 was analyzed into 1 endpoint. This assay endpoint, LTEA_HepaRG_NFE2L2, was analyzed with bidirectional fitting relative to DMSO as the negative control and baseline of activity. Using a type of inducible reporter, measures of mRNA induction for gain or loss-of-signal activity can be used to understand regulation of transcription factor activity. To generalize the intended target to other relatable targets, this assay endpoint is annotated to the dna binding intended target family, where the subfamily is basic leucine zipper.
A total of 1060 chemcials from the ToxCast library were tested in eight-point concentration-response experiments. Cell culture and cytotoxicity assays were conducted at Thermo Fisher Scientific's Custom Services facility (Madison, WI). A single lot of human HepaRG cells (Thermo Fisher Scientific, Frederick, MD) was used for the cell culture experiments. 96-well format collagen type I coated plates of human HepaRG cells were prepared using established methods. Briefly, cryopreserved HepaRG cells were thawed, plated at a density of approximately 100,000 cells/well in HepaRG Thaw, Plate, and General Purpose media (HPRG770, Thermo Fisher Scientific), and incubated for 48 hours. 0.5% DMSO was selected as vehicle control to balance the requisite need of DMSO in HepaRG cultures to maintain differentiation (for example, baseline metabolism, proportions of hepatocytes vs. cholangiocytes), while enabling further hepatic receptor pathway activation (for example, PXR and CAR) in response to chemical exposure. 48 hours after plating, the culture medium was replaced with HepaRG Serum-Free Incudtion Media. Cells were exposed to each test chemical in duplicate and maintained in CO2 incubators for another 48 hours. Chemical plates were thawed to room temperature and 200x concentrations of treatment groups were prepared. 8-point conentration-reponse curves were made with the highest exposure at 100 uM, followed by half-log dilutions, all in 0.5% DMSO. Each test plate contained variouse controls, induction positive controls (1mM phenobarbital), cytotoxicity positive controls ([…] aflatoxin B1), vehicle controls (0.5% DMSO), and total lysis controls (0.5% DMSO). Cell morphology images were taken using an Essen IncuCyte FLR automated microscope, with six 96-well plates imaged in about 24 minutes. Images were captured and exported and JPEG files. Spent culture media was transfered to black-well plates for the LDH assay, and remaining media was sorted at -80 C for later use. Cells were treated with RLT buffer and frozen until shipped for gene expression analysis. Total RNA was isolated from the cell suspension in 75 uL of Buffer RLT (Qiagen, Germantown, MD 20874) by Quintiles/Expression Analysis (Durham, NC) using a custom isolation procedure. Total RNA from each plate well was transferred to a preamplification plate. Fluidigm's 96.96 Dynamic ArrayTM (Fluidigm, Amsterdam, the Netherlands) technology was used for gene expression analyses by quantitative reverse transcription polymerase chain reaction (qRT-PCR, performed by Quintiles/Expression Analysis, Durham, NC)89. Standard TaqManTM Assays (Applied Biosystems/ThermoFisher Scientific, Foster City, CA) were used to assess the expression of 93 genes selected based on their selectivity and sensitivity to important hepatic receptors known to be modulated by environmental chemicals; importance in human hepatocyte functionality; and hepatotoxicity. […]
With `CC(C)NCC(O)c1ccc(O)c(O)c1` (stereo not given) the AC50 was 0.2 µM (active). In the case of `CCCCc1nc2cccnc2n1Cc1ccc(-c2ccccc2-c2nnn[nH]2)cc1`, the outcome is reported as “inactive”. For `Nc1nc(Cl)nc2c1ncn2[C@H]1C[C@H](O)[C@@H](CO)O1`, the outcome was “inactive”. `S=c1[nH]c2ccccc2s1` was tested, and the outcome was “inactive”. With `Cn1cnc2c1c(=O)[nH]c(=O)n2C` the outcome was “inactive”. In the case of `O=C(O)CC(O)(CC(=O)O)C(=O)O`, the outcome is reported as “inactive”. With `CCCC(=O)O` the outcome was “inactive”. `NC1CCCCC1` was tested, and the outcome was “inactive”. For `CC(C)COC(=O)CCCCC(=O)OCC(C)C`, the outcome was “inactive”. In the case of `Cc1cc(SC2=C(O)C[C@@](CCc3ccc(N)cc3)(C(C)C)OC2=O)c(C(C)(C)C)cc1CO`, the outcome is reported as “inactive”. With `O=C(N[C@@H](c1ccccc1)[C@@H]1CCCCN1)c1cccc(C(F)(F)F)c1Cl` the AC50 was 83.8 µM (active). In the case of `O=NO`, the outcome is reported as “inactive”. In the case of `Cc1cn([C@H]2C=C[C@@H](CO)O2)c(=O)[nH]c1=O`, the outcome is reported as “inactive”. In the case of `CCCCCCCCCCCCCCCCO`, the outcome is reported as “inactive”. In the case of `CC(C)OC(=O)C(C)(C)Oc1ccc(C(=O)c2ccc(Cl)cc2)cc1`, the outcome is reported as “inactive”. With `C=CCCCCCCCCCCCC` the outcome was “inactive”. With `CCCCCCC(CCCCCCCCCCC(=O)OCC(COC(C)=O)OC(C)=O)OC(C)=O` (stereo not given) the outcome was “inactive”. `O=[Si]=O` was tested, and the outcome was “inactive”. In the case of `O=C(O)c1cccnc1`, the outcome is reported as “inactive”. For `OCC(CO)n1cnc(-c2ccc(F)cc2)c1-c1ccnc(Oc2ccccc2)n1`, the AC50 was 33.8 µM (active). In the case of `CC(C)c1cccc(C(C)C)c1`, the outcome is reported as “inactive”. For `CC(C)(O)c1ccc(CNC(=O)c2cccnc2Oc2ccc(F)cc2)cc1`, the outcome was “inactive”. `CN(C)CCCN(C)CCCN(C)C` was tested, and the outcome was “inactive”. For `CC(=O)O`, the outcome was “inactive”. `O=C1c2c(O)cccc2Cc2cccc(O)c21` was tested, and the outcome was “inactive”. For `CC1(C)C(=O)NC(=O)N1CO`, the outcome was “inactive”. `CCN(CC)CCOc1ccc(C(=C(Cl)c2ccccc2)c2ccccc2)cc1` was tested, and the AC50 was 77.7 µM (active). In the case of `Cc1cc(Cc2ccc(N)c(C)c2)ccc1N`, the outcome is reported as “inactive”. For `CC1=C(C)S(=O)(=O)CCS1(=O)=O`, the AC50 was 65.7 µM (active). With `CN(C)C(=O)NC1(c2ccccc2)CCN(CC[C@@]2(c3ccc(F)c(F)c3)CN(C(=O)c3ccccc3)CCO2)CC1` the outcome was “inactive”. `Nc1nc(=S)c2[nH]cnc2[nH]1` was tested, and the AC50 was 26.6 µM (active). With `CS(=O)(=O)c1ccc([C@@H](C[C@H]2CCC(=O)C2)C(=O)Nc2cnccn2)cc1Cl` the AC50 was 0.738 µM (active). For `COc1ccc(C(=O)Nc2nc3ccccc3c(NCc3ccccc3)c2C#N)cc1`, the AC50 was 20.9 µM (active). With `CC(=O)OC1CC(C)OC(C)O1` (stereo not given) the outcome was “inactive”. With `CCCCC(CC)CO` (stereo not given) the outcome was “inactive”. With `CCCCOC(=O)CCCCC(=O)OCCCC` the outcome was “inactive”. For `O=C(O)CN(CC(=O)O)CC(=O)O`, the outcome was “inactive”. With `O=C1OC(c2ccc(O)cc2)(c2ccc(O)cc2)c2ccccc21` the outcome was “inactive”. With `C#CC(O)C(CC)CCCC` (stereo not given) the outcome was “inactive”. In the case of `OCC(O)CO`, the outcome is reported as “inactive”.
